Assay results taken from PubChem BioAssay.
Several values for one entry are separate records, joined by “and”; a condition that tells them apart may be missing. Equal values may be shown once. For some of these results: Measured potencies and affinities stand elsewhere. Activity calls are given as the source filed them. Rule as the data show it, unless noted: active = parasite load remaining mostly below about 12% (no sharp cut-off); inactive = mostly above about 10%.

Columns and labels:
[1] = blockers of polyQ-driven CASP3 activation – cell-based (AID 1583); settings: polyglutamine-induced caspase-3 activation, cell assay; stronger effect = higher value;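 tested at 10 µM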
[2] = yeast 75Q aggregation reduction – 75Q-TubU reporter (AID 1593); settings: Yeast 75Q polyglutamine aggregation reporter
[3] = restoration of touch response, mutant HTT neurons – whole organism, C. elegans mechanosensory neurons, N-terminal huntingtin (AID 1599); settings: C. elegans polyQ-huntingtin mechanosensory neurons, stronger effect = higher value
[4] = blockers of cytochrome c efflux from mitochondria – biochemical, purified mitochondria (AID 1603); settings: stronger effect = lower value;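 also: mouse liver mitochondria challenged with calcium chloride; signal normalized to the plate average as 100%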
[5] = polyglutamine aggregate formation blockers (AID 1604); settings: polyglutamine-induced protein aggregation inhibition assay; stronger effect = higher value; tested at 2.5 µM
[6] = glutamate transport activators, MN-1 cells, MN-1 cell line (AID 1612); settings: MN-1 motor neuron cells, stronger effect = higher value;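 also: tested at 1 µM final; 0% = mean of DMSO vehicle wells on each plate; positive means more glutamate uptake than control and negative means less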
[7] = GFP-Q80 aggregate reduction, neuronal-like cells, cell-based, NGF-treated PC12, GFPQ80 (AID 1614); settings: PC12 NGF-treated GFP-polyQ80 inclusion reduction;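 also: lower means fewer inclusions and 0 means no inclusions at all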
[8] = 75Q-TubH aggregate inhibition, S. cerevisiae, yeast (AID 1616); settings: S. cerevisiae 75Q-TubH polyglutamine aggregation suppression; stronger effect = higher value
[9] = P. berghei load reduction in hepatocytes – cell-based, HepG2, luciferase luminescence, HepG2 viability, primary screen (AID 624349);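 also: 100% = mean of DMSO negative control wells on the same plate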; settings: P. berghei liver stage in HepG2, luciferase luminescence, concentration not given here; parasite load remaining: stronger effect = lower value; viability: measured here: HepG2 viability without parasites
[10] = EMT-state selective cytotoxicity in co-culture – imaging, PC-3E GFP, TEM4-18 mCherry, primary screen (AID 1345086;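 active = compounds killing one labelled cell type while sparing the other, by normalised counts and ratio limits, not self-fluorescent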;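 as to all read-outs here: cells exposed to compound for 72 h before imaging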;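 as to red/green cell ratio (normalised): normalised mesenchymal count divided by normalised epithelial count so high means epithelial killing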); settings: PC-3E GFP / TEM4-18 mCherry co-culture, imaging cell counts, at 1 µM; for red/green cell ratio (normalised): actives lie on both sides, counts scaled to control wells, 1 = unselective
[11] = viability loss with induced miR-34 in A549 – imaging, A549 dox-inducible miR-34, nuclei and caspase counts, primary screen (AID 1347080;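 active = compounds whose cell count with miR-34 switched on is under 0.7 times the count with it off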); settings: A549 miR-34 inducible, Hoechst nuclei count, 48 h
[12] = measured here: epithelial PC-3E GFP cell survival
[13] = measured here: mesenchymal TEM4-18 mCherry cell survival
[14] = stronger effect = lower value, cell number ratio, induced over uninduced
[15] = measured here: relative caspase fold change +Dox/-Dox
[16] = measured here: total cells with miR-34 induction, stronger effect = lower value
[17] = measured here: total cells without miR-34 induction

Structure (SMILES) | inhibition [1] [%] | score [2] | rescue above control [3] | cytochrome c release ratio [4] | inhibition of aggregation [5] [%] | glutamate uptake change [6] [%] | inclusion score [7] | aggregation suppression score [8] | parasite load remaining [9] | viability [9] | red/green cell ratio (normalised) [10] | normalised cell number [10, 12] | normalised cell number [10, 13] | fold change [11, 14] | fold change [11, 15] | cell count [11, 16] | cell count [11, 17]
Cc1onc(-c2ccccc2)c1C(=O)NC1C(=O)N2[C@@H]1SC(C)(C)[C@@H]2C(=O)O (some centres not stated) | 7.8 | 1.09 | 17.4 | 0.85 | -11.1 | -21.8 | 2 | 1.34 | 86.3% (inactive) and 60.5% (inactive) | 72.2% and 86.2% | 0.97 (inactive) | 1.16 | 1.12 | 0.832 (inactive) | 1.09 | 11300 | 13500
CO[C@@H]1[C@@H](O[C@@H]2O[C@H](C)[C@@H](O[C@H]3C[C@@](C)(O)[C@H](O)[C@H](C)O3)[C@H](N(C)C)[C@H]2O)[C@@H](CC=O)C[C@@H](C)[C@@H](O[C@H]2CC[C@H](N(C)C)[C@@H](C)O2)/C=C/C=C/C[C@H](C)OC(=O)C[C@H]1O | 7.63 | 1.61 | 24.9 | 1.41 | 50.8 | -5.09 | 2 | 1.01 | 143% (inactive) and 69.7% (inactive) | 83.9% and 197% | 0.86 (inactive) | 1.23 | 1.05 | 0.795 (inactive) | 4.68 | 10300 | 12900
C[C@H]1O[C@@H](O[C@H]2[C@@H](O)C[C@H](O[C@H]3[C@@H](O)C[C@H](O[C@H]4CC[C@]5(C)C6C[C@@H](O)[C@]7(C)[C@@H](C8=CC(=O)OC8)CC[C@]7(O)C6CC[C@@H]5C4)O[C@@H]3C)O[C@@H]2C)C[C@H](O)[C@@H]1O (some centres not stated) | 80 | 1.17 | 0 | 0.9 | 88.9 | -3.95 | 1.5 | 1.34 | 1.4% (inactive) and 1.3% (inactive) | 36.1% and 54.9% | 0.68 (inactive) | 1.14 | 0.77 | 0.434 (active) | 2.23 | 193 | 445
C=C[C@@]1(C)CC(=O)[C@@]2(O)[C@](C)(O1)[C@@H](OC(C)=O)[C@@H](O)C1C(C)(C)CC[C@H](O)[C@@]12C (some centres not stated) | 4.06 | 1.39 | 0.33 | 0.91 | 15.4 | 15.8 | 1 | 1.2 | 150% (inactive) and 45.5% (inactive) | 93.3% and 96.7% | 1 (inactive) | 1.25 | 1.26 | 0.888 (inactive) | 3.59 | 11900 | 13400
CCOC(=O)OC(C)OC(=O)C1N2C(=O)C(NC(=O)[C@H](N)c3ccccc3)C2SC1(C)C (some centres not stated) | 5.61 | 1.5 | -4.3 | 0.96 | 70.4 | -13.3 | 2 | 1.07 | 43.5% (inactive) | 104% | 1.19 (inactive) | 1.07 | 1.27 | 0.906 (inactive) | 2.54 | 11600 | 12800
C[C@H](CCC(=O)O)[C@H]1CCC2C3C(CC[C@@]21C)[C@@]1(C)CC[C@@H](O)C[C@H]1C[C@@H]3O (some centres not stated) | 20.5 | -0.02 | 3.58 | 1.17 | 66.7 | -4.34 | 2 | 0.256 | 50.6% (inactive) and 45.5% (inactive) | 77.3% and 94.5% | 1.02 (inactive) | 1.05 | 1.08 | 0.898 (inactive) | 1.12 | 11500 | 12900
CC12CCC(=O)C=C1CCC1C2[C@@H](O)CC2(C)C1CC[C@]2(O)C(=O)COP(=O)(O)O (some centres not stated) | -6.16 | 1.65 | -3.35 | 1.1 | 44.7 | 26.3 | 2 | 1.46 | 75.6% (inactive) | 91.2% | 0.95 (inactive) | 1.05 | 0.99 | 0.789 (inactive) | 1.68 | 7430 | 9410
CC1(C)O[C@@H]2CC3C4C[C@H](F)C5=CC(=O)CC[C@]5(C)C4[C@@H](O)C[C@]3(C)[C@]2(C(=O)CO)O1 (some centres not stated) | 6.64 | 1.49 | 7.14 | 1.08 | 66.7 | 17 | 2.5 | 0.898 | 151% (inactive) and 47.9% (inactive) | 68.8% and 102% | 1.21 (inactive) | 1.17 | 1.42 | 0.854 (inactive) | 2.6 | 7720 | 9050
O=C(O)CCCCC1SCC2NC(=O)NC21 (configuration not stated) | 27.9 | 1.08 | 4.79 | 0.89 | 0 | -4.28 | 2 | 1.3 | 40.6% (inactive) and 36.1% (inactive) | 78% and 88.2% | 1.21 (inactive) | 1.02 | 1.23 | 0.892 (inactive) | 3.76 | 12200 | 13700
CC(=O)OCC(=O)[C@@]1(O)CCC2C3CCC4=CC(=O)CC[C@]4(C)C3C(=O)C[C@@]21C (some centres not stated) | -3.61 | 1.04 | -2.34 | 0.91 | 69.7 | -1.1 | 2 | 0.738 | 120% (inactive) and 65.9% (inactive) | 67.1% and 90.7% | 1.08 (inactive) | 1.08 | 1.17 | 0.911 (inactive) | 0.583 | 11400 | 12500
NC(=O)c1cc[n+](CC2=C(C(=O)O)N3C(=O)C(NC(=O)C(c4ccccc4)S(=O)(=O)[O-])C3SC2)cc1 (configuration not stated) | -4.99 | 0.99 | -3.36 | 0.92 | 24.1 | -27.4 | 2 | 1.42 | 51% (inactive) | 86.8% | 0.99 (inactive) | 1.08 | 1.07 | 0.877 (inactive) | 3.65 | 11600 | 13200
